Among the data in PubChem BioAssay are GFP response, % of DMSO values, retold here.

Values without a mark were called inactive.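 Rule for the calls: active = GFP response above 150% of the DMSO level; inconclusive = fewer than 70 events counted for a yeast strain; inactive = the rest.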

The test in a line: AGP1-GFP expression modulators, hit retest, confirmation, cell-based, flow cytometry, S. cerevisiae, cherry picks (AID 2273).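 Note: median GFP channel fluorescence over the whole cell population gate.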 The note with it: S. cerevisiae AGP1-GFP strain, 3 h, at 10 µM. (In flow cytometry, cells or beads pass a laser one at a time.)

Regarding `CCN(CC)c1ccc2cc(-c3nc(-c4ccc(OC)cc4)cs3)c(=O)oc2c1`, the GFP response, % of DMSO was 108%.
